Measurements as given in PubChem BioAssay AID624449 (Southern Research Specialized Biocontainment Screening …, 2012).
Results with a measured potency or affinity are listed apart. The source made the active and inactive calls. How the calls were made is not given here.

assay: VEEV TC-83 cytopathic effect inhibition, confirmation, cell-based, TC-83 strain, set 6 (AID 624449); conditions: VEEV TC-83 infected cells; series mostly up to 25 µM

**Q.** Which outcome does the source give for `COc1ccccc1-n1c(CN2CCNCC2)nc2ccc([N+](=O)[O-])cc2c1=O` here?
**A.** inactive

**Q.** With `CCN1CCN(Cc2nc3ccc(C(=O)O)cc3c(=O)n2-c2ccccc2)CC1` as the compound, how does the outcome read?
**A.** inactive

**Q.** Which outcome does the source give for `CCN1CCN(Cc2nc3ccc([N+](=O)[O-])cc3c(=O)n2C)CC1` here?
**A.** inactive
